# Where “and” joins values, the source holds several entries; their conditions need not be identical. Identical values can stand only once. Results filed as inconclusive are left out. More than one record can exist for a structure, and the calls need not agree. Calls of active or inactive are those of the source. Rule for the calls: active = hit-call score of the fitted dose curve at least 0.9, where 1 is the maximum; inconclusive = response in the unintended direction; inactive = score below 0.9.
# Assay: TOX21_p53_BLA_p4_viability: Viability Assessment in the Tox21 HCT-116 p53 Agonism Beta-lactamase Assay, Phase 4 (AID 2283597);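 note: hits lower the luminescence signal meaning cytotoxicity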
# Description: TOX21_p53_BLA_p4 is a cell-based, single-readout assay that uses HCT116, a human intestinal cell line, […] in a 1536-well plate.TOX21_p53_BLA_p4_viability is an assay readout measuring cellular ATP content and detected with CellTiter-Glo Luciferase-coupled ATP quantitation.TOX21_p53_BLA_p4_viability used a type of viability reporter where loss-of-signal activity can be used to understand changes in the cell viability. Furthermore, this assay endpoint can be referred to as a secondary readout, because this assay has produced multiple assay endpoints where this one serves a viability function. To generalize the intended target to other relatable targets, this assay endpoint is annotated to the cell cycle intended target family, where the subfamily is cytotoxicity.
# Thawing Method: Place 14 mL of pre-warmed thaw medium into a 15 mL of conical tub. Remove the vial of cells to be thawed from liquid nitrogen and thaw rapidly by placing at 37C in a water bath with gentle agitation for 1-2 minutes. Decontaminate the vial by wiping with 70% ethanol before opening in a biological safety cabinet. Transfer the vial contents drop-wise into 14 mL of thaw medium in a sterile 15-mL conical tub. Centrifuge cells at 900 rpm for 4 minutes and resuspend in thaw medium. Transfer contents to the T75 tissue culture flask containing Thaw Medium and place flask in a humidified 37C/5% CO2 incubator. Switch to growth medium at first passage.Propagation Method: Aspirate medium, rinse once in DPBS, add 0.25% Trypsin/EDTA and swirl to coat the cell evenly. Add an equal volume of Growth Medium to inactivate Trypsin after 2-3 minutes incubation at 37C. Centrifuge cells at 900 rpm for 4 minutes and resuspend in growth medium. Cell should be passage or fed at least twice a week.Assay Protocol: Harvest cells from culture in growth medium and resuspend in assay medium. 2.2 Dispense 4000 cells/5 uL/well into 1536-well black/clear bottom plates using a Multidrop dispenser. After the cells were incubated at 37C for 5 hours, 23 nL of compounds dissolved in DMSO were transferred to the assay plate by a PinTool resulting in a 217-fold dilution. Incubate the plates for 16 hours at 37C, 5% CO2. Add 1 uL of 6X LiveBLAzer FRET B/G (CCF4-AM) Substrate Mixture to each well using a BioRAPTR dispenser and incubate the plates at room temperature for 2 hours. Measure fluorescence intensity at 460 and 530 nm emission and 405 nm excitation by an Envision detector. Data is expressed as the ratio of 460nm/530nm emissions. Add 4 uL of Cell-titer Glo to each well using BioRAPTR and incubate the plates at room temperature for […]. For cell viability readout that measures cytotoxicity, 4 ul/well of CellTiter-Glo reagent was added into the assay plates using a Flying Reagent Dispenser. After 30 min incubation at room temperature, the luminescence intensity in the plates was measured using a ViewLux plate reader.
Compound,AC50,outcome
O=C(NC(=O)c1c(F)cccc1F)Nc1cc(Cl)c(Oc2ncc(C(F)(F)F)cc2Cl)c(Cl)c1,4.06 µM (active),–
c1ccc2c(c1)Oc1ccccc1O2,–,inactive
CC(C)[N+](=O)[O-],–,inactive
Nc1ccc(Br)cc1,–,inactive
CCCCOC(=O)COC(=O)c1ccccc1C(=O)OCCCC,–,inactive
CC(C)[C@@H](Nc1ccc(C(F)(F)F)cc1Cl)C(=O)OC(C#N)c1cccc(Oc2ccccc2)c1 (stereo not given in full),–,inactive
O=C(O)COc1ccc(Cl)cc1,–,inactive
Cc1cc(-c2cc(C)c(N)c(C)c2)cc(C)c1N,–,inactive
Cc1cc(C(C)(C)c2ccc(O)c(C)c2)ccc1O,–,inactive
O=NN1CCCCCCC1,–,inactive
OC(c1ccc(Cl)cc1)(c1ccc(Cl)cc1)c1cccnc1,60.5 µM (active),–
CC(C)C(C)(N)C#N (stereo not given),–,inactive
Cc1cc(C(F)(C(F)(F)F)C(F)(F)F)ccc1NC(=O)c1cccc(I)c1C(=O)NC(C)(C)CS(C)(=O)=O,–,inactive
O=C(Nc1ccc(Br)cc1)c1cc(Br)cc(Br)c1O,1.33 µM (active) and 417 nM (active) and 2.76 µM (active),–
COC(=O)Nc1cccc(OC(=O)Nc2cccc(C)c2)c1,–,inactive
N#CS,–,inactive
O=C(CBr)c1ccc(O)cc1,–,inactive
O=[N+]([O-])c1ccc(Cl)c([N+](=O)[O-])c1,71.9 µM (active) and 42.9 µM (active),–
Brc1ccc(Br)cc1,–,inactive
O=C1C[C@@H]2OCC=C3CN4CC[C@]56c7ccccc7N1[C@H]5[C@H]2[C@H]3C[C@H]46,–,inactive

Compound,AC50,outcome
CCC(C)(C#N)N=NC(C)(C#N)CC (stereo not given),–,inactive
O=[N+]([O-])c1ccccc1O,–,inactive
CC(C)(C)c1cc([N+](=O)[O-])cc(C(C)(C)C)c1O,46.1 µM (active),–
C#CCOC(=O)/C=C(C)/C=C/CC(C)CCCC(C)C (stereo not given),–,inactive
COP(=S)(OC)Oc1cc(Cl)c(I)cc1Cl,–,inactive
CCN(N=O)C(N)=O,–,inactive
CC1(C)[C@H](/C=C2\CCSC2=O)[C@@H]1C(=O)OCc1coc(Cc2ccccc2)c1,–,inactive
CCOP(=O)(OCC)OC(=CCl)c1ccc(Cl)cc1Cl,–,inactive
Cl[C@H]1OCCO[C@@H]1Cl,–,inactive
CCCSP(=S)(OCC)Oc1ccc(SC)cc1 (stereo not given),–,inactive
O=[N+]([O-])c1ccc(Nc2ccccc2)cc1,82.4 µM (active),inactive
CC(C=O)Cc1ccc2c(c1)OCO2 (stereo not given),–,inactive
O=NN1CCOCC1,–,inactive
CCC[CH2][Sn]([Cl])([Cl])[CH2]CCC,2.06 µM (active) and 3.45 µM (active),–
Nc1cccnc1,–,inactive
O=[N+]([O-])c1cccc2ccccc12,–,inactive
C[CH2][Hg][S]c1ccccc1C(=O)O,41.7 µM (active) and 5.78 µM (active),–
O=c1[nH]c2ccccc2n1C1CCN(CCCC(c2ccc(F)cc2)c2ccc(F)cc2)CC1,14.6 µM (active) and 11.3 µM (active),–
COCCl,–,inactive

# Source: PubChem BioAssay (EPA / NIEHS)
